The supplement of paper PMC10849652
Of roughly 8,800 targets only a part is listed; those with a hit were picked by preference. About 0.5% of all pairs of compound and target were hits.

Compound: CS(=O)(=O)CCNCc1ccc(-c2ccc3ncnc(Nc4ccc(OCc5cccc(F)c5)c(Cl)c4)c3c2)o1 [lapatinib]
Assay: log2 fold change, soluble protein after heating vs DMSO (PISA); higher = thermal stabilisation; K562 lysate, 10 uM; active = over 0.2 and 3.5 SD of the protein, either way, in both replicates (recomputed)
Method in brief: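 Soluble protein was defined as the supernatant remaining after 21,000xg for 90 min, following pooling of heated aliquots and adjustment to 0.5% NP-40 at 4°C. Before that, crude K562 extract at 1 mg/mL protein in PBS pH 7.4 with 1 mM MgCl2 was treated with 10 μM compound for 30 min and heated for 3 min across 48°C-58°C. Quantification used TMTpro 16plex LC-MS/MS with channel sums equalised, and values are log-two fold changes in thermal stability relative to solvent controls from duplicates.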

Chain of UniProt Q4ADV7 (Q4ADV7 whole entry, looked up): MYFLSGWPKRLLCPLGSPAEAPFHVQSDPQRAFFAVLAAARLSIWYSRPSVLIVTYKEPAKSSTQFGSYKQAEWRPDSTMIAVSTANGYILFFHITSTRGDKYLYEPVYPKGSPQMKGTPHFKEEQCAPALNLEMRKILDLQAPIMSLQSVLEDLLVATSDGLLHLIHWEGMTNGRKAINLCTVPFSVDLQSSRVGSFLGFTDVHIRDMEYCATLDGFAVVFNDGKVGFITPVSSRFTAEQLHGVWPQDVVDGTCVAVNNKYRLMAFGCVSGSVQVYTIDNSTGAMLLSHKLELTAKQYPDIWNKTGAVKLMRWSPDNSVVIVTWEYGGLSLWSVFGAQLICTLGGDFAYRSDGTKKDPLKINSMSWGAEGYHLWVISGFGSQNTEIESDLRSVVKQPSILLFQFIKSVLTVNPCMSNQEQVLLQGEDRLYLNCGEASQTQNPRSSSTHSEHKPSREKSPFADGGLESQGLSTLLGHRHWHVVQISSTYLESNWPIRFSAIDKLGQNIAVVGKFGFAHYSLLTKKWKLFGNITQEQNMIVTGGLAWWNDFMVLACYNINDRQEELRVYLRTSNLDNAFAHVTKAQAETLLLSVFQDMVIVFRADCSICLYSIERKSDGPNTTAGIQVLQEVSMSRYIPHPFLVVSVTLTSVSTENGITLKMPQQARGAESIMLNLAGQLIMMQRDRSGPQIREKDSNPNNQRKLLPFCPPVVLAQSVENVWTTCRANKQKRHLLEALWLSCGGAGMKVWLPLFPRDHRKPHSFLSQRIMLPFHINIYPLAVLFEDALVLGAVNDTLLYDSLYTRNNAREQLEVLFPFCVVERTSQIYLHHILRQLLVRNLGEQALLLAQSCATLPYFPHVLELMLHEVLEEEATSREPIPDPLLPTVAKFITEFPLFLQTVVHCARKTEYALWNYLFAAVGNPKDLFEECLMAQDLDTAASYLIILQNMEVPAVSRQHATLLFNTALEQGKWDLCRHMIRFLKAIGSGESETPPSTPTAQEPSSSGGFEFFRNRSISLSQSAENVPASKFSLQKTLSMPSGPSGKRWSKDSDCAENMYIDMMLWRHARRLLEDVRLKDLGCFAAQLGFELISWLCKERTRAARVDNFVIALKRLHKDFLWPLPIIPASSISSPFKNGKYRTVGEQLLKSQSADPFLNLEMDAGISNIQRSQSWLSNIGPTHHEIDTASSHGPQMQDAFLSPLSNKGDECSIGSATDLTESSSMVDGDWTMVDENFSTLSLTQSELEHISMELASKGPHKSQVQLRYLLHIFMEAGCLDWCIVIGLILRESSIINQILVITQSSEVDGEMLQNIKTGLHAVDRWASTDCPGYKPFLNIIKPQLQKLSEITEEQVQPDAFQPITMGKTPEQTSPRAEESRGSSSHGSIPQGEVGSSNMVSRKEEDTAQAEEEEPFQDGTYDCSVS
Chain of UniProt P28702 (P28702 whole entry, looked up): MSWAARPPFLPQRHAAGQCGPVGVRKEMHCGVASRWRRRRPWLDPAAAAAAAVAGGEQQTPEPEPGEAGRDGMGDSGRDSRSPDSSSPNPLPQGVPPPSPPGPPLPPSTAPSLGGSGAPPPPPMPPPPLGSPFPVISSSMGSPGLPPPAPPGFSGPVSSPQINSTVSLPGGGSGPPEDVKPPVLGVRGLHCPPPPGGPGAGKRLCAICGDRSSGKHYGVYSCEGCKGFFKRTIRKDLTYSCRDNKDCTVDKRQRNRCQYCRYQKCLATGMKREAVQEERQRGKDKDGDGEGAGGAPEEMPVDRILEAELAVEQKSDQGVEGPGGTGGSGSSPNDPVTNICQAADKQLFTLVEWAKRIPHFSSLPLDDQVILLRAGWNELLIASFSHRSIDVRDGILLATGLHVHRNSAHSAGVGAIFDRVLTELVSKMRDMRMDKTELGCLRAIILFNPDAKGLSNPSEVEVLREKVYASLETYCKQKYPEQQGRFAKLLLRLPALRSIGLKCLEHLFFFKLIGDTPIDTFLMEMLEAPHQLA
Chain of UniProt Q9Y3T6 (Q9Y3T6 whole entry, looked up, one chain of several): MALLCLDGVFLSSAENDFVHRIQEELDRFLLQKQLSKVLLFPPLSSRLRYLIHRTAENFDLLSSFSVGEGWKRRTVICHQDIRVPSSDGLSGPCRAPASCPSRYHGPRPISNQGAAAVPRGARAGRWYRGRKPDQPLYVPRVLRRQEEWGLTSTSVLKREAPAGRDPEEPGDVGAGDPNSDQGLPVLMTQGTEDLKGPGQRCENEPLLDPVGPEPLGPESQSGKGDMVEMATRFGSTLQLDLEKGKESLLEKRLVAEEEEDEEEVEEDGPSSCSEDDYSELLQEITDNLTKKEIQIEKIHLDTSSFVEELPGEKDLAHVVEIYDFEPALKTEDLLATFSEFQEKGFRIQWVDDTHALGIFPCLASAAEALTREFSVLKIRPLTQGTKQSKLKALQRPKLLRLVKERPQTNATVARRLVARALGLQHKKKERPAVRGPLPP
Chain of UniProt O94762 (O94762 whole entry, looked up): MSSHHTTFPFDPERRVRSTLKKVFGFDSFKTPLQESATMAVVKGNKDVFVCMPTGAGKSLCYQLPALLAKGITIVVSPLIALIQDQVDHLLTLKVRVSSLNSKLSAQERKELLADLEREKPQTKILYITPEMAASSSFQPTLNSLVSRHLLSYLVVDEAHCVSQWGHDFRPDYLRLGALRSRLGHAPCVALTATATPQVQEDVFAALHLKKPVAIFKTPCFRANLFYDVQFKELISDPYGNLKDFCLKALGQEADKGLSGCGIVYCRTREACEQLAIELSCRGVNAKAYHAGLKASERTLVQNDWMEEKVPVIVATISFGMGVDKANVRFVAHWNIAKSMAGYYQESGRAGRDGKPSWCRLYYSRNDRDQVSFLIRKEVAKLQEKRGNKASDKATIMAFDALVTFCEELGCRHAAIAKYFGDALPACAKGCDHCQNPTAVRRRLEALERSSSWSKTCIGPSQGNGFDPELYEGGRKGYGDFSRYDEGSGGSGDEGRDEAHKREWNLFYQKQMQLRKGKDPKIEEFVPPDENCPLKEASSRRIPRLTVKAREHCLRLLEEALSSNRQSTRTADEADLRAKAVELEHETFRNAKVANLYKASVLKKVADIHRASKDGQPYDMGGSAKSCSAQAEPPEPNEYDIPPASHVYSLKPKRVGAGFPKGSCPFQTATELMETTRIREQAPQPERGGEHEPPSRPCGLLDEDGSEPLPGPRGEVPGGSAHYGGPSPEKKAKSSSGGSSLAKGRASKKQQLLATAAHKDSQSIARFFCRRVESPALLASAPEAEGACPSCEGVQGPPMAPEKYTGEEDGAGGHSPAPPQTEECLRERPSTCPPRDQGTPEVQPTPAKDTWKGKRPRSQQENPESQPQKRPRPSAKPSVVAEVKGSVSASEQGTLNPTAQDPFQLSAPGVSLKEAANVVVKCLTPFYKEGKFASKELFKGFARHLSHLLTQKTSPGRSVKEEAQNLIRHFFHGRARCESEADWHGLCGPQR
Chain of UniProt O75446 (O75446 whole entry, looked up): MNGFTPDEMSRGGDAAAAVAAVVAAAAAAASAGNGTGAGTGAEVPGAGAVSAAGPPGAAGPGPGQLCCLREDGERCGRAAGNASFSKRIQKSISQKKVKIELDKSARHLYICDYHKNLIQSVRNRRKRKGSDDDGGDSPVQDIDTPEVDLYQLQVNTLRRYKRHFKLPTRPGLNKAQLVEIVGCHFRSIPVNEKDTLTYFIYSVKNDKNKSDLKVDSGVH
Chain of UniProt Q9H974 (Q9H974 whole entry, looked up): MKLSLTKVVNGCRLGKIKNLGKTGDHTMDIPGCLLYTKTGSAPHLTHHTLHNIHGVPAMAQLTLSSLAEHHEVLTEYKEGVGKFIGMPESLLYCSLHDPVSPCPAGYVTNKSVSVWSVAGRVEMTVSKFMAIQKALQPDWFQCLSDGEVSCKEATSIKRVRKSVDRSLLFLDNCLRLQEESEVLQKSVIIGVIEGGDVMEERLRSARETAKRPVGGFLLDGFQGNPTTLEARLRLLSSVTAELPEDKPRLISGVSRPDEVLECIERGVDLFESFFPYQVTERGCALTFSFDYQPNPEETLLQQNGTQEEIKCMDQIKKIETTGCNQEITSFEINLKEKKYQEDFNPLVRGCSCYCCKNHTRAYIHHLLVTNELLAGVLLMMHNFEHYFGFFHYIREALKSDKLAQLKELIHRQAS
Chain of UniProt Q9UL25 (Q9UL25 whole entry, looked up): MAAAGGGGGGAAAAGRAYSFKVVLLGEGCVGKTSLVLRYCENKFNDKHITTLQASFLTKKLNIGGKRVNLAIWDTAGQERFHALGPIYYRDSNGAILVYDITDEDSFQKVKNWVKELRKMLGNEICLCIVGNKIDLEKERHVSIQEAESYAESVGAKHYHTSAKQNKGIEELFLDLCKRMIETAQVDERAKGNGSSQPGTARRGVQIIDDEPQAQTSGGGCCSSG
Chain of UniProt Q6UVJ0 (Q6UVJ0 whole entry, looked up): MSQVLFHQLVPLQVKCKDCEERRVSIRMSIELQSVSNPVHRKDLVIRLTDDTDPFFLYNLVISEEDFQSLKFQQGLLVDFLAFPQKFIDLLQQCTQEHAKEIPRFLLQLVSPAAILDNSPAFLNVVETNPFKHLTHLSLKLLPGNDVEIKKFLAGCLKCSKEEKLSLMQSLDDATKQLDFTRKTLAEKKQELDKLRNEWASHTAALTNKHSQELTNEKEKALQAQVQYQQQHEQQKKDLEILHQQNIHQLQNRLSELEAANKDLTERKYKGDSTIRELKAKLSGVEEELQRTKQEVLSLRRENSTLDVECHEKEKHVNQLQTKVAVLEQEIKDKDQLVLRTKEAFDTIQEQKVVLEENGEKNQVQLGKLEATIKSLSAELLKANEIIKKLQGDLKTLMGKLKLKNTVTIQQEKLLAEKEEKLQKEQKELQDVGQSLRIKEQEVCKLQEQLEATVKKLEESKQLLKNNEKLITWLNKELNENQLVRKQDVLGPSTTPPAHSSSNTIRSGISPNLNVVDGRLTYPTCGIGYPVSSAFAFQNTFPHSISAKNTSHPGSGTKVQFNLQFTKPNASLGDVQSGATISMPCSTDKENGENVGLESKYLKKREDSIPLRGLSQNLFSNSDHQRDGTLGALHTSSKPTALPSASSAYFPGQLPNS
Chain of UniProt P31949 (P31949 whole entry, looked up): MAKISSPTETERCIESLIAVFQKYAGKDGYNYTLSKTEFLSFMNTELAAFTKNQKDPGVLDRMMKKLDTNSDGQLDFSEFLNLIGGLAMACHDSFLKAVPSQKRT

log2 fold change, inactive:
RDH10 (UniProt Q8IZV5) 0.004
RPTOR (UniProt Q8N122) -0.001
SASS6 (UniProt Q6UVJ0) 0.001
RBBP7 isoform 2 (UniProt Q16576) 0.002
RAB21 (UniProt Q9UL25) -0.028
RBSN (UniProt Q9H1K0) -0.008
RECQL5 (UniProt O94762) 0.277
SAP30 (UniProt O75446) -0.064
R3HCC1 (UniProt Q9Y3T6) -0.018
RPL31 (UniProt P62899) -0.01
S100A11 (UniProt P31949) 0.105
RFC2 (UniProt P35250) -0.004
RPL27 (UniProt P61353) -0.04
RXRB isoform 3 (UniProt P28702) 0.085
RIC1 (UniProt Q4ADV7) 0.016
RAPGEF2, A0A2R8YGD3 -0.014
REEP5 (UniProt Q00765) -0.001
QTRT2 isoform 4 (UniProt Q9H974) -0.016
RAP1GAP isoform 4 (UniProt P47736) -0.019
REXO4 (UniProt Q9GZR2) 0
RIOK2 (UniProt Q9BVS4) -0.032
RNF17 (UniProt Q9BXT8) -0.02
SCCPDH (UniProt Q8NBX0) 0.108
